Pf Dd2 inh: P. falciparum Dd2 growth inhibition | SYBR Green, 72 h; hits give low values | activity change, % at 10 µM | 94,000 tested, 2.3% active | AID 1159554; in the data active = activity change below about -80%
C diff HTS: C. difficile growth inhibition | Clostridium difficile clinical isolate growth, OD600, 24 h; hits give low values | growth activity, negative = inhibition, % at 16 µg/mL (by protocol) | 86,000 tested, 0.25% active;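 active = mean growth activity at or below -80% and every replicate also at or below -80%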;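 note: 0% = DMSO wells and -100% = levofloxacin 16 µg/mL wells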
Starred values were filed as active, the others as inactive; ? = inconclusive; . = not tested or not shown. The list is not random: actives were taken first. Their share in the collection is about 2.4%.

SMILES	Pf Dd2 inh	C diff HTS
COc1ccc2c3c([nH]c2c1)[C@@H](CO)N(Cc1cc(F)ccc1F)CC31CCN(C(=O)CN(C)C)CC1	-85*	6
C[C@H](CO)N1C[C@H](C)[C@H](CN(C)Cc2ccc3c(c2)OCO3)Oc2ccc(N(C)C)cc2C1=O	0	-2
C[C@H]1CN([C@@H](C)CO)S(=O)(=O)c2ccc(-c3ccccc3)cc2O[C@@H]1CN(C)C(=O)C1CCC1	-9	.
C[C@@H]1CCCCO[C@@H](CN(C)C(=O)Nc2ccc(C(F)(F)F)cc2)[C@H](C)CN([C@H](C)CO)C(=O)c2cc(NC(=O)Cc3ccccc3)ccc2O1	-78	9
C[C@H]1CN([C@@H](C)CO)C(=O)c2cc(NC(=O)Nc3ccc(C(F)(F)F)cc3)ccc2O[C@H]1CN(C)Cc1ccc(C(=O)Nc2ccccc2N)cc1	-64	25
C[C@H]1CCCCO[C@H](CN(C)Cc2ccc(C(F)(F)F)cc2)[C@@H](C)CN([C@@H](C)CO)C(=O)c2cc(NC(=O)Nc3ccc(F)cc3)ccc2O1	-2	.
Cc1noc(C)c1NC(=O)Nc1cccc2c1O[C@H](CN(C)C(=O)Nc1c(C)noc1C)[C@H](C)CN([C@H](C)CO)C2=O	20	7
CCCNC(=O)N1CC2(C1)CN(C(=O)COC)[C@@H](CO)c1c2c2ccc(OC)cc2n1C	-18	2
Cc1noc(C)c1S(=O)(=O)Nc1ccc2c(c1)C(=O)N([C@@H](C)CO)C[C@H](C)[C@H](CN(C)S(=O)(=O)c1ccc(Cl)cc1)OCCCC[C@@H](C)O2	-73	0
COc1ccc2c3c([nH]c2c1)[C@@H](CO)N(Cc1ccc(F)cc1)CC31CN(Cc2ccccn2)C1	?	8
CCCC(=O)Nc1ccc2c(c1)C(=O)N(C)C[C@H](OC)[C@@H](C)CN(Cc1nccs1)[C@@H](C)CO2	-13	.
C[C@H]1CCCCO[C@@H](CN(C)CC2CCCCC2)[C@@H](C)CN([C@@H](C)CO)C(=O)c2cc(NC(=O)Nc3ccccc3)ccc2O1	-83*	4
CC(C)NC(=O)Nc1ccc2c(c1)C(=O)N([C@@H](C)CO)C[C@H](C)[C@@H](CN(C)C(=O)Nc1cccc3ccccc13)O2	-6	3
C[C@@H]1CN([C@@H](C)CO)C(=O)c2cc(NC(=O)c3ccncc3)ccc2O[C@@H](C)CCCCO[C@H]1CN(C)C(=O)c1ccccc1	.	0
C[C@H]1CN([C@@H](C)CO)C(=O)c2cccc(NC(=O)C3CC3)c2O[C@H]1CN(C)Cc1ccc(Oc2ccccc2)cc1	-17	-4
COc1ccc(S(=O)(=O)N2CC[C@H]3[C@H](CO)Nc4ccc(C#Cc5ccccc5OC)cc4[C@H]32)cc1	-26	0
C[C@@H]1CN([C@@H](C)CO)C(=O)c2cc(NC(=O)Cc3cn(C)c4ccccc34)ccc2O[C@H]1CN(C)Cc1ccc(C(=O)Nc2ccccc2N)cc1	-85*	.
O=C(c1cnccn1)N1CC(=O)N2[C@@H](CO)[C@@H](c3ccc(C#CCc4ccccc4)cc3)[C@@H]2C1	-83*	-10
C[C@@H]1CN([C@@H](C)CO)C(=O)Cc2cc(NC(=O)CCCCCC(=O)Nc3ccccc3N)ccc2O[C@H]1CN(C)Cc1ccc2c(c1)OCO2	-41	-7
C[C@@H]1CN([C@H](C)CO)C(=O)c2cc(N(C)C)ccc2O[C@@H](C)CCCCO[C@H]1CN(C)C(=O)Nc1cccc2ccccc12	.	-3
COc1ccccc1C#Cc1ccc2c(c1)[C@H]1[C@H](CCN1C(=O)c1ccc(F)cc1)[C@@H](CO)N2	-65	-101*
C[C@@H]1CN([C@H](C)CO)C(=O)c2cc(C#CCc3ccccc3)cnc2O[C@H]1CN(C)CC1CCCC1	-94*	8
C[C@@H]1CCCCO[C@H](CN(C)C(=O)Nc2ccc(C(F)(F)F)cc2)[C@@H](C)CN([C@H](C)CO)C(=O)c2cc(NC(=O)Cc3ccccc3)ccc2O1	-88*	1
C[C@@H]1CCCCO[C@H](CN(C)Cc2ccncc2)[C@H](C)CN([C@H](C)CO)C(=O)c2cc(NC(=O)Nc3ccc(C(F)(F)F)cc3)ccc2O1	-84*	2
Cn1cnc(S(=O)(=O)N2CCCCN3[C@H](CO)[C@H](c4ccc(C5=CCCC5)cc4)[C@@H]3C2)c1	-15	-7
Cc1cc(C(=O)Nc2cccc3c2O[C@@H](CN(C)Cc2ccc(C(=O)O)cc2)[C@@H](C)CN([C@@H](C)CO)C3=O)n(C)n1	-7	-1
C[C@@H]1CN([C@@H](C)CO)C(=O)c2cc(NC(=O)C3CC3)ccc2O[C@@H]1CN(C)Cc1ccc(C(=O)Nc2ccccc2N)cc1	-18	1
C[C@@H]1CN([C@@H](C)CO)C(=O)c2cc(NC(=O)c3ccncc3)ccc2O[C@@H](C)CCCCO[C@H]1CN(C)Cc1ccc(C(F)(F)F)cc1	-81*	9
C[C@H](CO)N1C[C@H](C)[C@H](CN(C)S(=O)(=O)c2cccs2)Oc2ncc(/C=C/c3ccccc3)cc2C1=O	-41	-14
